Data taken from PubChem BioAssay (NCI).
This is part of a sample that, as a whole, favours compounds with a hit. Of some 83,000 tested, about 20% had one in any assay.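 Cell lines were cultured in 96-well plates, exposed to a single compound concentration, and assessed for percent growth 48 hours later.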 Values without a mark were called inactive. Activity calls are given as the source filed them. Rule for the calls: active = growth percent below 10; inactive = the rest.

Tests used:
Experiment in all cases: NCI-60 one-dose screen, 48 h (100 = growth as untreated, 0 = no growth, -100 = all killed)
Conditions in all cases: 10 µM unless noted
[1] = test system: NCI-H23 lung
[2] = test system: NCI-H226 lung
[3] = test system: NCI-H322M lung
[4] = test system: HOP-62 NSCLC
[5] = test system: NCI-H460 lung
[6] = test system: NCI-H522 lung
[7] = test system: A549/ATCC NSCLC
[8] = test system: 786-0 renal
[9] = test system: COLO 205 colon
[10] = test system: DU-145 prostate
[11] = test system: K-562 leukemia
[12] = test system: MALME-3M melanoma
[13] = test system: MDA-MB-231 breast
[14] = test system: RXF 393 renal
[15] = test system: SF-268 CNS
[16] = test system: SF-539 CNS
[17] = test system: UACC-257 melanoma
[18] = test system: M14 melanoma
[19] = test system: HCT-15 colon
[20] = test system: SF-295 CNS

SMILES | growth [1] | growth [2] | growth [3] | growth [4] | growth [5] | growth [6] | growth [7] | growth [8] | growth [9] | growth [10] | growth [11] | growth [12] | growth [13] | growth [14] | growth [15] | growth [16] | growth [17] | growth [18] | growth [19] | growth [20]
S=c1[nH]nc2sc3ccccc3n12 | 88% | 106% | 125% | 97.9% | 111% | 98.4% | 108% | 111% | 104% | 121% | 107% | 122% | 96.7% | 116% | 110% | 106% | 111% | 104% | 100% | –
CCN(CC)c1ccc(C(O)C2=CC(=O)c3ccccc3C2=O)cc1 (stereo not drawn) | -2.03% (active) | 37.5% | 25.2% | -12.7% (active) | 7.97% (active) | -62.2% (active) | 47.6% | 3.34% (active) | 21.6% | 3.92% (active) | 2.86% (active) | -11.3% (active) | -51% (active) | -80.2% (active) | -30.9% (active) | -38.2% (active) | 9.28% (active) | 13.8% | 30.3% | –
c1cnc2n[nH]c(Nc3ncnc4c3sc3ncccc34)c2c1 | 82.4% | 93.8% | 106% | 90.8% | 96% | 82.1% | 87.3% | 106% | 107% | 115% | 86.8% | 92.9% | 97.4% | 99.6% | 108% | 105% | 90.3% | 97.4% | 95.1% | –
Cc1cc(C(=O)O)c(C)cc1C(=O)O | 107% | 101% | 76.8% | 93.5% | 119% | 96.5% | 103% | 101% | 120% | 120% | 101% | 89.5% | 114% | 116% | 115% | 113% | 104% | – | 104% | –
COc1cc(/C=C2\CCC/C(=C\c3ccc(OCC4CO4)c(OC)c3)C2=O)ccc1OCC1CO1 (stereo not drawn) | 57.8% | 86.2% | 85.1% | 28.9% | 8.96% (active) | 24.3% | 21.3% | 65.2% | 33.8% | 7.14% (active) | -3.49% (active) | 26.2% | 13.1% | 4.7% (active) | 1.73% (active) | 25.2% | 35.1% | 2.79% (active) | 14.4% | –
Clc1cccc(Cc2cn3cc(-c4ccccc4)nc3s2)c1 | 62.6% | 73% | 63.5% | 69.7% | 16.5% | 45.9% | 37.5% | 68.9% | -36.6% (active) | 52.4% | 21.1% | 85.5% | 52.2% | 94% | 64.9% | 41.6% | 37.4% | 6.04% (active) | 40.4% | –
CN(C)c1nc(N)nc(Cn2c(-c3nonc3N)nc3ccccc32)n1 | 90.4% | 91.3% | 103% | 81% | 95.6% | 77.5% | 86.7% | 99.2% | 83.7% | 109% | 23.1% | 88% | 76.7% | 89.6% | 101% | 86.5% | 93.3% | 72.7% | 59.4% | –
NS(=O)(=O)c1ccc(NC2=C(Cl)C(=O)c3ccccc3C2=O)cc1 | 80.9% | 61.9% | 113% | 102% | 116% | 70.1% | 112% | 104% | 95.2% | 142% | 18.6% | 135% | 79.7% | – | 118% | 89.6% | 92.5% | 99.9% | 46.5% | 111%
ClC1=C(Cl)C(Cl)=C(Cl)C1=C/C=C/c1ccccc1 | -45.9% (active) | -70.5% (active) | -27.8% (active) | -68.2% (active) | 0.0738% (active) | -52.4% (active) | -58% (active) | -71.3% (active) | -90.6% (active) | -46.5% (active) | -18.9% (active) | -38.8% (active) | -17.2% (active) | – | -48.7% (active) | -92.4% (active) | -80.7% (active) | – | -77% (active) | -2.39% (active)
COc1ccc(Nc2nccc(N3CCN(c4c5ccc(Cl)cc5nc5ccc(OC)cc45)CC3)n2)cc1 | 95.7% | 93.8% | 83.5% | 95.6% | 85.8% | -58.3% (active) | 75.2% | 60% | 61.1% | 86.6% | 25.4% | 46% | 61.3% | – | 66.7% | 92.8% | 102% | 88.4% | 36.9% | 78.6%
Cc1cc(NCCCNc2ccnc3cc(Cl)ccc23)nc(N2CCN(C)CC2)n1 | 95.1% | 75.3% | 56.4% | 62.7% | 24.1% | 4.29% (active) | 70.5% | 78.7% | 48.1% | 78.2% | 8.07% (active) | 59.2% | 53.8% | – | 70.7% | -18.8% (active) | 50.4% | 25.7% | 43.6% | 61%
O=C(/C=C/c1ccccc1Cl)c1ccc(O)cc1 | 93.7% | 95.2% | 89.5% | 117% | 93.8% | 58.2% | 41.8% | 85% | 90% | -7.3% (active) | 32.8% | 93.1% | 89% | – | 53.7% | 94.1% | 116% | 76.8% | 37.5% | 47.4%
O=C(O)c1ccccc1C(=O)OC1CCCC2CCCC21 (stereo not drawn) | 95.1% | 101% | 115% | 98.2% | 112% | 107% | 101% | 116% | 117% | 103% | 102% | 133% | 121% | 104% | 106% | 102% | 105% | – | 92.1% | –
CCCCCCC(C)(O)c1ccccc1 (stereo not drawn) | 102% | 106% | 126% | 105% | 110% | 100% | 110% | 108% | 114% | 118% | 101% | – | 109% | 124% | 107% | 110% | 115% | 105% | 110% | 125%
COc1ccc2[nH]cc(/C=C3/C(=O)Nc4ccc(Cl)cc43)c2c1 | 37.8% | 60.1% | 57.1% | 64.8% | 46.1% | -7.27% (active) | 56.6% | 43.2% | 63.8% | 47.6% | 27.4% | 31.5% | 28.2% | 21.3% | – | 67.8% | 68.5% | 37.2% | 30.4% | 53.1%
O=[N+]([O-])c1ccc(N/N=C/c2c(O)ccc3ccccc23)nc1 | 61.4% | 89% | 19.7% | 45.6% | 24.2% | 18.5% | 49.2% | 59.2% | 73.1% | 39.4% | 31.7% | – | 47.5% | 67.1% | 45.8% | 46% | 29.5% | 65.3% | 24.5% | 25.1%
COc1ccc2nc3cc(Cl)ccc3c(N3CCN(c4ccnc(Nc5ccc(F)cc5)n4)CC3)c2c1 | 89.3% | 98.5% | 97.7% | 92.9% | 94% | -5.18% (active) | 79.5% | 70.4% | 108% | 93.1% | 43.1% | 105% | 58.4% | – | 79.2% | 85.4% | 105% | 102% | 48.3% | 75.9%
Fc1ccc(-c2nnc(-c3c(-c4ccc(F)cc4)nc4ncccn34)o2)cc1 | 98.2% | 113% | 105% | 105% | 111% | 89.1% | 96% | 93.1% | 104% | 103% | 89.3% | 121% | 122% | 97.8% | – | 94.4% | 107% | 112% | 87.9% | 93%
COc1cccc(/C=C2\COc3ccc(O)c(O)c3C2=O)c1OC | 60.5% | 62.8% | 32.7% | 19% | 3.8% (active) | -33.3% (active) | 32.5% | -6.52% (active) | 72.7% | 2.64% (active) | -5.62% (active) | -75.9% (active) | -34.4% (active) | – | 17.4% | -73% (active) | 26.8% | – | -10.7% (active) | 83.2%
CCN1C(=O)c2ccc3c4c(ccc(c24)C1=O)C(=O)N(CCCNCc1ccccc1OC)C3=O | -42.7% (active) | -36.6% (active) | -31.6% (active) | -36.8% (active) | -57.8% (active) | -87.1% (active) | -58.1% (active) | -51.5% (active) | -81.5% (active) | -87.4% (active) | -36% (active) | -87.6% (active) | 2.92% (active) | – | -15.5% (active) | -96.4% (active) | -88.6% (active) | -92.8% (active) | -78.3% (active) | -69.8% (active)
C[N+]1(CCC[N+]2(C)C[C@@H]3[C@H](C2)[C@@H]2C=C[C@H]3C2)CCOCC1 (stereo partly drawn) | 105% | 110% | 106% | 94.3% | 116% | 106% | 111% | 109% | 104% | 140% | 110% | – | 104% | 121% | 115% | 100% | 112% | 108% | 91.4% | 113%
CC/C=C\C=C/C(=O)N/C=C/CC1Cc2cccc(O)c2C(=O)O1 (stereo not drawn) | 77.1% | 110% | 119% | 65.5% | 130% | 55.2% | 84.8% | 81.5% | 94.2% | 76.4% | 25.9% | 98.8% | 64.3% | – | 119% | 38.3% | 86.7% | 44.2% | 80.3% | 262%
COc1cc(/C=C/C(=O)c2ccc(F)cc2)ccc1OCCCCCOc1cc2c(cc1OC)C(=O)N1CCCC1C=N2 (stereo not drawn) | -32.6% (active) | -49.7% (active) | -2.96% (active) | -34.8% (active) | 3.88% (active) | -59.9% (active) | 4.95% (active) | -43.3% (active) | -72% (active) | -13.1% (active) | -6.46% (active) | -77.6% (active) | -33% (active) | – | -29.9% (active) | -67.1% (active) | 8.38% (active) | -70% (active) | -3.47% (active) | 72.2%
